# Source: the supplement of paper PMC11732987, “Enantioselective OTUD7B fragment discovery through chemoproteomics screening and high-throughput optimisation” (Communications Chemistry, 2025)
# Values without a mark were called inactive.
# Assays:
# Experiment in all cases: log2 ratio of Biotin-Ahx-Ub-VS probe labelling (fragment/DMSO); higher = less target engagement (more negative = stronger competition), active = hit call of the paper (q ≤ 0.05, log2 ratio ≤ -1)
# Settings in all cases: compound concentration: 200 uM; treatment time: 3 h
# OTUD6B = biological target: T1, OTUD6B (UniProt Q8N6M0)
# T1 sequence (whole entry): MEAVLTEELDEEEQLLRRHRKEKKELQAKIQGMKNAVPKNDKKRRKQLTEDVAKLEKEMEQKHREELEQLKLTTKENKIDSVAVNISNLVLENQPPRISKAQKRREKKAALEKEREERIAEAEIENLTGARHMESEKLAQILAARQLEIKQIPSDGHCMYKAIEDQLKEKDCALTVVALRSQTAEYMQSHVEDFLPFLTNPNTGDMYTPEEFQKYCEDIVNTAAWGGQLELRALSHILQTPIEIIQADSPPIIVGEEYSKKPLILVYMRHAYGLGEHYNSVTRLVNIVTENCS
# Procedure, shortened: (§1)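 Labelling with Biotin-Ahx-Ub-VS (0.5 µM final, 1 h) followed a 3 h triplicate treatment of HEK293T lysate (495 µg per sample, Tris/CHAPS/IGEPAL buffer with protease inhibitors) with fragment at 200 µM or vehicle. Labelled DUBs were NeutrAvidin-enriched, digested with LysC and trypsin, and run by diaPASEF LC-MS/MS. The values, average log2 fragment/vehicle ratios by unpaired t-test, come from global-median-normalised Spectronaut label-free quantities. Proteins with ≥2 unique peptides were used.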
# OTUD7B = biological target: T2, OTUD7B (UniProt Q6GQQ9)
# T2 sequence (whole entry): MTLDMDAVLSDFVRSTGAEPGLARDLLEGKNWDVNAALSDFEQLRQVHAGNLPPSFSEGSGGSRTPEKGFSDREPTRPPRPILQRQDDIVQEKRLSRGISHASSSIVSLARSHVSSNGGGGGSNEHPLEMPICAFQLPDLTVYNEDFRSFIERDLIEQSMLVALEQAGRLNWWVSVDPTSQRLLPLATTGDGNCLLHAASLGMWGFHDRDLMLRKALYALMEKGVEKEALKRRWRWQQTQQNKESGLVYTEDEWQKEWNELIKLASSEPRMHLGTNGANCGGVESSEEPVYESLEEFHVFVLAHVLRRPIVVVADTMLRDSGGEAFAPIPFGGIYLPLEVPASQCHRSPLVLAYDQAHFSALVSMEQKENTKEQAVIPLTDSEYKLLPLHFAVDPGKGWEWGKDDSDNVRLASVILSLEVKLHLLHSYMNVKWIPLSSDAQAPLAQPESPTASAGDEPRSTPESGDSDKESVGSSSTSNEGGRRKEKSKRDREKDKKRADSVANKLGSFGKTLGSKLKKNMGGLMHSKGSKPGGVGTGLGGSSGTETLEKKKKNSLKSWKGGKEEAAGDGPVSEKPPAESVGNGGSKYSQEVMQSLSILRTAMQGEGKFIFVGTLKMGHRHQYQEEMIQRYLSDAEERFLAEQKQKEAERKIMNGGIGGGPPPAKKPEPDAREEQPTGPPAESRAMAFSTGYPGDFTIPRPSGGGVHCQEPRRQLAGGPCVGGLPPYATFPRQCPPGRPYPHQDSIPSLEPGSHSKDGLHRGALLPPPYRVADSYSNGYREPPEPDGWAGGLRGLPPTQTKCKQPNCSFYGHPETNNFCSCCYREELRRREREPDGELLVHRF
# Procedure, shortened: as §1
# PRPF8 = PRPF8 (UniProt Q6P2Q9)
# Procedure, shortened: as §1
# PSMD7 = biological target: T3, PSMD7 (UniProt P51665)
# T3 sequence (whole entry): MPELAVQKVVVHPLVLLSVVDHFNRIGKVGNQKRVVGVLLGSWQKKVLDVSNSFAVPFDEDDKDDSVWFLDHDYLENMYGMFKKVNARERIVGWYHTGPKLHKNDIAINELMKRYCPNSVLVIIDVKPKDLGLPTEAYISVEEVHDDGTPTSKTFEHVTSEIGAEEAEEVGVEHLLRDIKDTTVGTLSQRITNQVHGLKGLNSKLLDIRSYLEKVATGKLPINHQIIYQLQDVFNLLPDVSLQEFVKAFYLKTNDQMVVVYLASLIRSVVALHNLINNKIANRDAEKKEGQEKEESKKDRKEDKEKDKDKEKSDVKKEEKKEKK
# Procedure, shortened: as §1
# UCHL1 = UCHL1 (UniProt P09936)
# Procedure, shortened: as §1
# UCHL3 = biological target: T4, UCHL3 (UniProt P15374)
# T4 sequence (whole entry): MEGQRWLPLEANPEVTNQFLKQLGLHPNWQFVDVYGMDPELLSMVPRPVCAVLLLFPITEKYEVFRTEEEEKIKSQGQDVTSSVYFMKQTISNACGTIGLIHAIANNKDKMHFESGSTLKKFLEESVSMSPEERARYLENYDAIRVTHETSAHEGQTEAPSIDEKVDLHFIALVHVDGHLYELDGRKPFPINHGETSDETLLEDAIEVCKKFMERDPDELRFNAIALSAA
# Procedure, shortened: as §1
# UCHL5 = biological target: T5, UCHL5 (UniProt Q9Y5K5)
# T5 sequence (whole entry): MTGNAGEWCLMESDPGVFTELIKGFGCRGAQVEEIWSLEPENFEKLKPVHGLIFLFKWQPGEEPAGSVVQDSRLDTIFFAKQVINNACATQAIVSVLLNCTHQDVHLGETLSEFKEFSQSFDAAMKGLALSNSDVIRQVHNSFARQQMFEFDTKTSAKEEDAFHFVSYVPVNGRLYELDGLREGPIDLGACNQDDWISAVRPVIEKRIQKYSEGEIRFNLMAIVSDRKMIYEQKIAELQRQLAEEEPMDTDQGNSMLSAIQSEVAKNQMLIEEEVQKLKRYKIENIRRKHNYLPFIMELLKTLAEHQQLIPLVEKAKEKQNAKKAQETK
# Procedure, shortened: as §1
# USP10 = USP10 (UniProt Q14694)
# Procedure, shortened: as §1
# USP15 = biological target: T6, USP15 (UniProt Q9Y4E8)
# T6 sequence (whole entry): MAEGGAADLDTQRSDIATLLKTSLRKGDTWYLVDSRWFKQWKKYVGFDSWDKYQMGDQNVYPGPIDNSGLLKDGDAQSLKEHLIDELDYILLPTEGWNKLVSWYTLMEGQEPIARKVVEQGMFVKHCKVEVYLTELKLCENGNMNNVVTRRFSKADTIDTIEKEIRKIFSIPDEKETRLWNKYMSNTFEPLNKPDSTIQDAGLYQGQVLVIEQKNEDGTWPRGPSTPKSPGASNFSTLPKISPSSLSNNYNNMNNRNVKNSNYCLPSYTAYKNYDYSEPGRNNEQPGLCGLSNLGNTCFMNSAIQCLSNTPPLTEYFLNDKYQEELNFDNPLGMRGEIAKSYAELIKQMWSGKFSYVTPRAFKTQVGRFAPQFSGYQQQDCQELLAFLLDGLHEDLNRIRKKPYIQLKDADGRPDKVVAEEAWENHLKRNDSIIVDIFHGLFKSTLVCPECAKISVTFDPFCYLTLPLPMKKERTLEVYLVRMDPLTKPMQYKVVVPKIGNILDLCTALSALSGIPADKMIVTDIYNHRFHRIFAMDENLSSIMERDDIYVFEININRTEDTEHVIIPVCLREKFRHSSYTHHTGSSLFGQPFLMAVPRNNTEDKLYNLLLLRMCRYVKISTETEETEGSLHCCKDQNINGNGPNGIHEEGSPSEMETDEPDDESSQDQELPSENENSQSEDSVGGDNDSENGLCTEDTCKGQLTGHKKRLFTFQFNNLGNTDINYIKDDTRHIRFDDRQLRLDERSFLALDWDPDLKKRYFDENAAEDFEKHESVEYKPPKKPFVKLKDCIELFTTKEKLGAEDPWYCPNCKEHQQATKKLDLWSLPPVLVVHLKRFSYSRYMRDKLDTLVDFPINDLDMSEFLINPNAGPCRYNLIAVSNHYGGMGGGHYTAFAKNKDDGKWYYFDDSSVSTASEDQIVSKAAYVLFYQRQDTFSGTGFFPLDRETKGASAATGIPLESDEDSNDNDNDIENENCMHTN
# Procedure, shortened: as §1
# USP16 = USP16 (UniProt Q9Y5T5)
# Procedure, shortened: as §1
# Sequence of USP16 (Q9Y5T5 whole entry, looked up): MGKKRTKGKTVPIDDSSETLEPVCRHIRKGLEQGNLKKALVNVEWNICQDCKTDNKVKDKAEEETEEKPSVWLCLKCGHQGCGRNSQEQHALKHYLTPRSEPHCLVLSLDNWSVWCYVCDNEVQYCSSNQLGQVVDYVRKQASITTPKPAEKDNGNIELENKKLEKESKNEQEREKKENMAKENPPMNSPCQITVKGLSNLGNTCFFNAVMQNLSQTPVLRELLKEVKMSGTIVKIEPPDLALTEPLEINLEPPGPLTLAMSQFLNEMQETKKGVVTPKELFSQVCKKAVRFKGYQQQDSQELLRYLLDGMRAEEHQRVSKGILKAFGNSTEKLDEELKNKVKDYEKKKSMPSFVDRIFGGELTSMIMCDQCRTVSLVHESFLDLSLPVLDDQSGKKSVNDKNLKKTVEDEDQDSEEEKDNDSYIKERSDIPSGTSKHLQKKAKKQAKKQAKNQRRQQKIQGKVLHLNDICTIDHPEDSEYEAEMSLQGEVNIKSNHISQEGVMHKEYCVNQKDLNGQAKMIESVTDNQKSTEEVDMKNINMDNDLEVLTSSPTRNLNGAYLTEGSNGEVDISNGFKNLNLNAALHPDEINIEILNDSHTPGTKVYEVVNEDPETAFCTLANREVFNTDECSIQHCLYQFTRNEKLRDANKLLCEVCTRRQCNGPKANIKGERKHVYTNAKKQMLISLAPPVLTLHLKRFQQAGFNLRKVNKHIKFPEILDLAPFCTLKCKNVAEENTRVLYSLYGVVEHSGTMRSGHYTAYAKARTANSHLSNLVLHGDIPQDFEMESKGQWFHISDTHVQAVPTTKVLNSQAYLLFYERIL
# Sequence of UCHL1 (P09936 whole entry, looked up): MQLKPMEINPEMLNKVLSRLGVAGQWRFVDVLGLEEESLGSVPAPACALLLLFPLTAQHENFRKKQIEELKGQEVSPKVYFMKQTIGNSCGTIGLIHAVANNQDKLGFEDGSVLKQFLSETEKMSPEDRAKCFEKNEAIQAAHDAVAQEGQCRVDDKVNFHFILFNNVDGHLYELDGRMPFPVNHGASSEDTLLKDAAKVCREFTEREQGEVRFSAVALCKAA
# Sequence of USP10 (Q14694 whole entry): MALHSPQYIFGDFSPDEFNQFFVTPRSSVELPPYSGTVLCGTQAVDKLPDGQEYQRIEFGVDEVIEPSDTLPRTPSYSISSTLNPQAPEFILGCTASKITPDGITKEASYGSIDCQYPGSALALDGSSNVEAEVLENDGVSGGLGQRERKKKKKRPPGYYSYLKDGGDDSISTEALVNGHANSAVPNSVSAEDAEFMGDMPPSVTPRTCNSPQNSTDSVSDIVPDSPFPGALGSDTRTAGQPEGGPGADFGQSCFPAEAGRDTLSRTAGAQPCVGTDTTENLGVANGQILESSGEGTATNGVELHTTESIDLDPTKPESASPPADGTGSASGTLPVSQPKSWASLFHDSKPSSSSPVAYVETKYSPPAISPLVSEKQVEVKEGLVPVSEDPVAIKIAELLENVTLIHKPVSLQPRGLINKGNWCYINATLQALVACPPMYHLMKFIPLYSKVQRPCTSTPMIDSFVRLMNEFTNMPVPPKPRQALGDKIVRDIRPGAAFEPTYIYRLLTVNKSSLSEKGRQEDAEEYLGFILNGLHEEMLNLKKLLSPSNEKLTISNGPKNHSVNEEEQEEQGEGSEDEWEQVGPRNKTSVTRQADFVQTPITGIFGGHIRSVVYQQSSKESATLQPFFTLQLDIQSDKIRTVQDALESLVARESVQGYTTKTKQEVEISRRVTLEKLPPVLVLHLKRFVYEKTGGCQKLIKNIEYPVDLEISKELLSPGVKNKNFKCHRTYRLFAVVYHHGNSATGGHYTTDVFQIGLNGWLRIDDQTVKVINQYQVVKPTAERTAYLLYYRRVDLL
smiles,measurement,setting,value
Cc1ccc(C(=O)NCCNC(=O)CCl)cc1,log2 ratio of Biotin-Ahx-Ub-VS probe labelling,OTUD6B,-0.182
same,log2 ratio of Biotin-Ahx-Ub-VS probe labelling,OTUD7B,-0.711
same,log2 ratio of Biotin-Ahx-Ub-VS probe labelling,PRPF8,-0.064
same,log2 ratio of Biotin-Ahx-Ub-VS probe labelling,PSMD7,-0.134
same,log2 ratio of Biotin-Ahx-Ub-VS probe labelling,UCHL1,-1.75 (active)
same,log2 ratio of Biotin-Ahx-Ub-VS probe labelling,UCHL3,0.104
same,log2 ratio of Biotin-Ahx-Ub-VS probe labelling,UCHL5,-0.144
same,log2 ratio of Biotin-Ahx-Ub-VS probe labelling,USP10,-0.111
same,log2 ratio of Biotin-Ahx-Ub-VS probe labelling,USP15,-0.0554
same,log2 ratio of Biotin-Ahx-Ub-VS probe labelling,USP16,-0.0901
